Laboratory results: PubChem BioAssay (NCI)
Values joined by “and” are separate entries in the source; they are usually repeats but may differ in a detail not shown here. Equal values may be shown once. The panel holds about 79,000 compounds, 15% with a hit somewhere; the sample as a whole holds those more often. Active and inactive are the calls of the source. Cut-off read from the data, not from the text of the source: active = growth inhibition above about 70%; inactive = the rest.

Experiments:
[1] = NCI Yeast Anticancer Drug Screen. Data for the mec2-1 strain (AID 157); conditions: S. cerevisiae mec2-1 strain, active compounds read high
Outline: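 Each compound was tested on mec2-1 yeast, a strain altered in DNA damage repair or cell cycle control. Growth inhibition is reported relative to vehicle.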

[2] = NCI Yeast Anticancer Drug Screen. Data for the rad14 strain (AID 159);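 note: 0% = growth of vehicle-treated control cultures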; conditions: S. cerevisiae rad14 strain growth inhibition, active compounds read high
Outline: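 DNA repair-defective yeast, compound-exposed; % growth inhibition derived by comparison with vehicle-treated controls.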

[3] = NCI Yeast Anticancer Drug Screen. Data for the sgs1 mgt1 strain (AID 161);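 note: 0% = growth of cultures given vehicle only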; conditions: S. cerevisiae sgs1 mgt1 strain, active compounds read high
Outline: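 Test agents were incubated with a DNA-repair-mutant yeast strain. Growth was then read and compared against vehicle-treated controls.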

[4] = NCI Yeast Anticancer Drug Screen. Data for the CLN2oe strain (AID 163);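 note: 0% = growth of vehicle-only control cultures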; conditions: S. cerevisiae CLN2oe strain, active compounds read high
Outline: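 First, the altered yeast strain was treated with each compound; second, its growth was measured; finally, inhibition was derived by comparison with vehicle controls.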

[5] = NCI Yeast Anticancer Drug Screen. Data for the cln2 rad14 strain (AID 165);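 note: 0% = growth equal to vehicle treated cultures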; conditions: S. cerevisiae cln2 rad14 strain, active compounds read high
Outline: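 Test compounds were added to cln2 rad14 yeast cultures; inhibition of growth was then determined by comparison with vehicle treatment.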

[6] = NCI Yeast Anticancer Drug Screen. Data for the bub3 strain (AID 167); conditions: S. cerevisiae bub3 mutant strain, active compounds read high
Outline: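 In this screen, a yeast mutant lacking normal mitotic checkpoint function is challenged with compound. Relative growth versus vehicle gives the inhibition value.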

[7] = NCI Yeast Anticancer Drug Screen. Data for the wt2 strain (AID 169);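 note: 0% = growth of vehicle-treated yeast cultures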; conditions: S. cerevisiae wt2 strain growth inhibition, active compounds read high
Outline: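 The panel's yeast strains carry defined changes in DNA repair or cell cycle genes. Each strain is grown with compound, and growth loss is scored relative to vehicle.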

[8] = NCI Yeast Anticancer Drug Screen. Data for the mlh1 strain (AID 171);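 note: 0% = growth of vehicle-treated control cultures of the same strain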; conditions: S. cerevisiae mlh1 strain growth inhibition, active compounds read high
Outline: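 Inhibition values reflect reduced yeast growth in the presence of compound, referenced to vehicle controls, using a strain chosen for its alteration in DNA repair or cell cycle control.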

[9] = NCI Yeast Anticancer Drug Screen. Data for the sgs1 strain (AID 173);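 note: 0% = growth of vehicle-only control cultures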; conditions: S. cerevisiae sgs1 mutant, active compounds read high
Outline: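 Vehicle-treated cultures served as reference for growth inhibition of a yeast strain altered in DNA damage repair or cell cycle control after compound exposure.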

[10] = NCI Yeast Anticancer Drug Screen. Data for the rad18 strain (AID 177); conditions: S. cerevisiae rad18 mutant growth inhibition, active compounds read high
Outline: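 Steps: expose repair-mutant yeast to compound; measure growth; express as inhibition relative to vehicle control.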

[11] = NCI Yeast Anticancer Drug Screen. Data for the rad52 strain (AID 147);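 note: 0% = growth of vehicle-treated control cultures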; conditions: S. cerevisiae rad52 mutant growth inhibition, active compounds read high
Outline: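 Inhibition of yeast growth, referenced to vehicle controls, was the measured output for a strain with defective DNA damage repair.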

[12] = NCI Yeast Anticancer Drug Screen. Data for the wt1 strain (AID 149);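 note: 0% = growth of vehicle-treated wt1 cultures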; conditions: S. cerevisiae wt1 strain (SPY 50644) growth inhibition, active compounds read high
Outline: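 wt1 strain grown with compound or vehicle; inhibition taken from the growth difference.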

[13] = NCI Yeast Anticancer Drug Screen. Data for the rad50EPP+ strain (AID 151);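 note: 0% = growth of vehicle-treated control cultures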; conditions: S. cerevisiae rad50 mutant strain, active compounds read high
Outline: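 Genetically defined yeast (rad50EPP+, DNA damage repair alteration) is grown with compound, and inhibition of growth is expressed relative to vehicle-treated controls.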

[14] = NCI Yeast Anticancer Drug Screen. Data for the mgt1 strain (AID 153); conditions: S. cerevisiae mgt1 mutant growth inhibition, active compounds read high
Outline: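 In the mgt1 strain, test compounds were added and growth inhibition was determined relative to vehicle-treated controls.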

[15] = NCI Yeast Anticancer Drug Screen. Data for the rad50 strain (AID 155);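 note: 0% = growth of vehicle-only cultures of the same strain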; conditions: S. cerevisiae rad50 strain growth inhibition, active compounds read high
Outline: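 DNA repair mutant yeast, compound exposure, growth read-out; inhibition is taken relative to vehicle.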

[16] = NCI Yeast Anticancer Drug Screen. Data for the mlh1 rad18 strain (AID 175); conditions: S. cerevisiae mlh1 rad18 strain growth inhibition, active compounds read high
Outline: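 Inhibition values reflect reduced growth of mutant yeast versus vehicle-treated controls following compound exposure; the mutations affect DNA damage repair.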

[17] = at 5.0 µM (retest, dose inferred, filed as 0.5)
[18] = at 50.0 µM (retest, dose inferred, filed as 5.0)

Measured: growth inhibition

Cc1sc2ccc3ccccc3c2[n+]1C
inactive: [1]; [17] 49% and -26% | [1]; at 11.0 µM -17% | [1]; at 33.0 µM -11% | [1]; [18] 61% and -2% | [2]; at 1.2 µM -34% | [2]; at 3.7 µM -22% | [2]; at 11.0 µM -29% | [2]; at 33.0 µM -28% | [3]; [17] -14% and -11% | [3]; [18] 20% and 4% | [4]; at 1.2 µM -16% | [4]; at 3.7 µM -64% | [4]; at 11.0 µM -39% | [4]; at 33.0 µM -19% | [5]; [17] 47% and -10% | [5]; [18] 32% and 15% | [6]; at 1.2 µM -2% | [6]; at 3.7 µM -15% | [6]; [17] 23% and -18% | [6]; at 11.0 µM -28% | [6]; at 33.0 µM 14% | [6]; [18] 44% and 36% | [7]; at 1.2 µM -11% | [7]; at 3.7 µM 2% | [7]; at 11.0 µM -12% | [7]; at 33.0 µM 8% | [8]; at 1.2 µM -67% | [8]; at 3.7 µM -62% | [8]; at 11.0 µM -70% | [8]; at 33.0 µM -41% | [8]; at 100.0 µM 41% | [9]; at 1.2 µM 3% | [9]; at 3.7 µM 2% | [9]; at 11.0 µM 1% | [9]; at 33.0 µM 19% | [10]; at 1.2 µM 0% | [10]; at 3.7 µM 4% | [10]; at 11.0 µM 2% | [10]; at 33.0 µM -1%
active: [1]; at 50.0 µM 85.8% and 91.7% | [1]; at 100.0 µM 93% | [2]; at 100.0 µM 85% | [3]; at 50.0 µM 89.2% and 97.3% | [4]; at 100.0 µM 92% | [5]; at 50.0 µM 87.2% and 77.2% | [6]; at 50.0 µM 86.6% and 89.3% | [6]; at 100.0 µM 96% | [7]; at 100.0 µM 94% | [9]; at 100.0 µM 91% | [10]; at 100.0 µM 87%

O=C1c2cccnc2C(=O)C2C3C=CC(C3)C12 (stereo not drawn)
inactive: [11]; at 1.2 µM 12% | [11]; at 3.7 µM 35% | [12]; at 1.2 µM 16% | [12]; at 3.7 µM 20% | [12]; at 11.0 µM 43% | [13]; at 1.2 µM 30% | [14]; at 1.2 µM 12% | [14]; at 3.7 µM 32% | [14]; at 11.0 µM 65% | [15]; at 1.2 µM 31% | [15]; [17] 29% | [1]; at 1.2 µM 19% | [1]; at 3.7 µM 34% | [1]; [17] 37% | [2]; at 1.2 µM 20% | [2]; at 3.7 µM 44% | [3]; [17] 56% | [4]; at 1.2 µM 10% | [4]; at 3.7 µM 16% | [4]; at 11.0 µM 30% | [5]; [17] -31% | [5]; at 50.0 µM 45.5% | [6]; at 1.2 µM 9% | [6]; at 3.7 µM 30% | [6]; [17] 57% | [7]; at 1.2 µM 16% | [7]; at 3.7 µM 36% | [8]; at 1.2 µM 28% | [8]; at 3.7 µM 55% | [10]; at 1.2 µM 29%
active: [11]; at 11.0 µM 78% | [11]; at 33.0 µM 94% | [11]; at 100.0 µM 98% | [12]; at 33.0 µM 91% | [12]; at 100.0 µM 99% | [13]; at 3.7 µM 82% | [13]; at 11.0 µM 92% | [13]; at 33.0 µM 96% | [13]; at 100.0 µM 97% | [14]; at 33.0 µM 94% | [14]; at 100.0 µM 98% | [15]; at 3.7 µM 73% | [15]; at 11.0 µM 91% | [15]; at 33.0 µM 97% | [15]; [18] 96% | [15]; at 50.0 µM 99.4% | [15]; at 100.0 µM 94% | [1]; at 11.0 µM 87% | [1]; at 33.0 µM 98% | [1]; [18] 98% | [1]; at 50.0 µM 99.5% | [1]; at 100.0 µM 99% | [2]; at 11.0 µM 87% | [2]; at 33.0 µM 99% | [2]; at 100.0 µM 99% | [3]; [18] 98% | [3]; at 50.0 µM 99.2% | [4]; at 33.0 µM 75% | [4]; at 100.0 µM 97% | [5]; [18] 85% | [6]; at 11.0 µM 72% | [6]; at 33.0 µM 95% | [6]; [18] 98% | [6]; at 50.0 µM 98.4% | [6]; at 100.0 µM 99% | [7]; at 11.0 µM 78% | [7]; at 33.0 µM 97% | [7]; at 100.0 µM 99% | [8]; at 11.0 µM 92% | [8]; at 33.0 µM 98% | [8]; at 100.0 µM 99% | [16]; [17] 72% | [16]; [18] 98% | [16]; at 50.0 µM 99.2% | [10]; at 3.7 µM 76% | [10]; at 11.0 µM 91% | [10]; at 33.0 µM 96% | [10]; at 100.0 µM 97%
